Whole data set: some 33,000 sequences, median “E-score (-0.5 to 0.5)” near -0.016, cut for the highest 2% near 0.31. This is one part of a sample in which the highest values are shown more often than they occur.
molecular target: Cst6 (UniProt P40535); assay: PBM E-score (8-mer binding enrichment) (E-score (-0.5 to 0.5)); higher = stronger / more preferred TF binding; details: protein concentration: 200 nM; construct: GST-DNA-binding domain
Outline: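 Yeast transcription factors, full-length or as DNA-binding domains, were expressed with a GST tag using PURExpress in vitro transcription/translation. At about 100-200 nM they were applied to universal all-10-mer Agilent arrays, double-stranded by primer extension on fresh or once-stripped slides. Fluorescent anti-GST detected bound protein, and masliner normalised the scans. E-scores for ungapped eight-base words, pooled with reverse complements, came from the Universal PBM Analysis Suite.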

UniProt P40535, sequence (P40535 whole entry, the tested form may be a part): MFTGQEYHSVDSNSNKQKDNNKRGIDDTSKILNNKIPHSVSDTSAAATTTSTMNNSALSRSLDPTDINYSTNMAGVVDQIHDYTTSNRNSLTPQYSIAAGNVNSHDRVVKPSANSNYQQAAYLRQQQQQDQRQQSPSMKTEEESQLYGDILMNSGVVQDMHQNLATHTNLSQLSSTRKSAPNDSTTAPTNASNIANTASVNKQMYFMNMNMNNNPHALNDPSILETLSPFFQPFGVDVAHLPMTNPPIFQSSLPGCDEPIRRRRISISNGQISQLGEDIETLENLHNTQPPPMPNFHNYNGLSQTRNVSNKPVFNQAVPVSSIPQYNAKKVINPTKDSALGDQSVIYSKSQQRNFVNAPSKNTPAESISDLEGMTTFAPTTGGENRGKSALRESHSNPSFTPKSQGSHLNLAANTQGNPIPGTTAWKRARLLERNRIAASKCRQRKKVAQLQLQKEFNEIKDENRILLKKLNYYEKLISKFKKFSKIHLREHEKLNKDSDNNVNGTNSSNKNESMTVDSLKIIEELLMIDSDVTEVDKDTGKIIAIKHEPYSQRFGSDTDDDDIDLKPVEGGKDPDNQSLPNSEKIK

Row | Sequence | PBM E-score
1 | AGTCACCC | 0.117
2 | AAAACCGA | 0.0246
3 | CGCGCCGC | 0.326
4 | CTGCTTAC | 0.00293
5 | ATTTTATA | 0.321
6 | AAATTCGT | 0.306
7 | CATGATAC | 0.251
8 | CACGTCAC | 0.489
9 | GATGACCC | -0.0821
10 | ACGAGTTA | 0.0712
11 | AATCACCA | 0.169
12 | CGTTCTTC | 0.151
13 | ACCGGTGC | -0.105
14 | AATTACAT | 0.318
15 | ATAATTAG | 0.223
16 | ATTATGAA | 0.292
17 | GTTGCCCA | -0.135
18 | GGTCATTA | 0.178
19 | GTGTCAAC | 0.0573
20 | ACGTGCAG | 0.0472
21 | AAACAGGC | -0.0905
22 | AAGAGGAC | -0.249
23 | GCAGCCGA | -0.053
24 | ACGGATAC | 0.115
25 | ATAAAAAG | 0.307
26 | TCGCGCAA | 0.15

Row | Sequence | PBM E-score
27 | AGCGTCAT | 0.423
28 | AACGTCAT | 0.489
29 | ACGGGACG | -0.0627
30 | TCGCGTCA | 0.369
31 | CAATAAAA | 0.165
32 | AGGTCAAC | -0.0368
33 | CGTCATGA | 0.461
34 | CTCGGTTA | 0.0295
35 | GTGTATGA | 0.186
36 | AGGTATGC | 0.111
37 | ATCTCTCG | -0.0585
38 | GCCCAGGC | -0.318
39 | AAGTAATC | 0.179
40 | GGACGCAA | 0.0196
41 | ACGACGTC | 0.218
42 | CACGTCTG | 0.0582
43 | AGAGCCCA | -0.263
44 | ATTCTTAG | 0.0174
45 | AAATGGCG | 0.142
46 | CAAAAGAA | 0.239
47 | ATCCGTGA | -0.0022
48 | CCTCATCA | 0.161
49 | GGCAGGAA | -0.21
50 | TAATTTAA | 0.287
51 | ACGTCATA | 0.494
52 | GTATTGAC | 0.148

Row | Sequence | PBM E-score
53 | AGGCGCCG | 0.325
54 | GCGCCGAA | 0.132
55 | CAGGCGTC | -0.00038
56 | CTTATGTC | 0.105
57 | AGGTCTAC | -0.216
58 | ACGTCACG | 0.49
59 | GCACAGAA | 0.109
60 | ACTGGTGA | -0.0583
61 | AGCCGGCT | -0.193
62 | TCATTAAA | 0.352
63 | AAAATCGG | -0.00802
64 | CGTCACCC | 0.466
65 | CCCGGTGC | -0.264
66 | CACGGCGA | 0.21
67 | CTCCCTGC | -0.218
68 | AGGGCAAT | -0.0329
69 | CCAAGATC | -0.12
70 | CACATCAA | 0.162
71 | TTTAAAAA | 0.0985
72 | AATCATTA | 0.28
73 | TATCGTGA | 0.0604
74 | GCACGTTA | 0.0802
75 | GCTAACCC | -0.223
76 | GCGCCGTA | 0.384
77 | TCGCCTAA | -0.0175
78 | AGTGACTC | 0.0809

Row | Sequence | PBM E-score
79 | ATATGATC | 0.234
80 | ATTACGTG | 0.46
81 | AATGAAAG | 0.168
82 | CACACAAA | 0.165
83 | GATGACAC | 0.286
84 | AATCATGT | 0.139
85 | AGTTGATA | 0.103
86 | TGAGCTCA | 0.374
87 | AATCATGG | 0.0769
88 | CTCACCGA | 0.048
89 | CAGACCTA | -0.00947
90 | GCTAACAC | -0.00396
91 | CCAGATAG | -0.0711
92 | AACAAGTT | 0.0438
93 | GCGTCACA | 0.417
94 | ATCATTAG | 0.19
95 | AATTACAG | 0.15
96 | GGAGGTAA | -0.0533
97 | TATGATCA | 0.207
98 | CATGACCG | 0.0772
99 | AGACCACC | -0.137
100 | TGACGACA | 0.476
101 | AATGACAT | 0.422
102 | ATATCATA | 0.315

— the supplement of paper PMC3334620
